TDP1 cell noCPT: qHTS for Inhibitors of human tyrosyl-DNA phosphodiesterase 1 (TDP1): qHTS in cells in absence of CPT | DT40 Tdp1-/- hTDP1 cells, no CPT, ATP luminescence, 48 h | Potency, µM (series often up to 46.2 µM), without a hit: top-dose activity change, negative = growth inhibition, actives largely listed as inhibitors | 420,000 tested, 15% active | AID 686978, 2013; further: potency means the concentration at half of the fitted maximal effect; nearly all actives have a fitted effect of over 55% in size
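A cellular qHTS used chicken DT40 cells lacking endogenous Tdp1 but carrying stably transfected human TDP1. Compounds were applied without camptothecin, and cell growth kinetics were judged by ATP-dependent luminescence after ≥48 hr.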
HT1080-NT tox: kills 2HG-producing HT-1080-NT fibrosarcoma cells. HT-1080-NT fibrosarcoma viability, CellTiter-Glo ATP luminescence, 48 h. Potency, µM (titrated, usually from 46.1 µM), without a hit: top-dose activity, negative = less viability, most hits filed as cytotoxic. 360,000 tested, 1.6% active. AID 686970;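 further: NT is the 2HG producing partner of a matched IDH1 knockdown line; potency means the concentration at half of the fitted maximal effect; 0% = DMSO-treated cells and -100% = media-only wells without cells; nearly all actives have a fitted effect of over 55% in size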
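HT-1080-NT fibrosarcoma cells (2HG-overproducing), 750 cells/well in RPMI with 5% FBS, dosed after 2 h and incubated 48 h at 37C. CellTiter-Glo luminescence normalized to DMSO and no-cell wells; concentration-response curves fitted and classed.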
uPA generation: inhibitors of cell surface uPA generation; AID 540303; Potency, µM (series often up to 38.3 µM), without a hit: at the highest dose activity change, negative = inhibition, usual class: inhibitors; 330,000 tested, 0.31% active; cell surface uPA generation assay, qHTS; active means well fitted inhibition curve with a large enough effect; inconclusive means small, poorly fitted or top-dose-only effect; inactive means no such curve, though single readings can be large or run the other way; tested in mouse RAW 264.7 cells; further: potency means the concentration at half of the fitted maximal effect; nearly all actives have a fitted effect of over 55% in size
IL-1B inflam inh: inflammasome signaling inhibition, IL-1 beta readout; THP-1 LPS/ATP IL-1B secretion, AlphaLISA, 16 h; hits give low values; activity change, % at 57.5 µM; 360,000 tested, 4.7% active; AID 743279; in the data active means activity change below about -50%; inconclusive means mostly about -30% to -49%
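Secreted IL-1B measured by AlphaLISA bead assay after 16 h compound exposure of THP-1 cells; compounds (final up to 57.5 uM) added 1 h before LPS (250 ng/mL) and ATP (1.25 mM) stimulation; lower signal means less secretion.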
DT40 TDP1 CPT: DT40-hTDP1 cell growth loss with CPT; Potency, µM (titrated, usually from 46.2 µM), without a hit: at the highest dose activity change, negative = growth inhibition, most hits filed as inhibitors; chicken DT40 Tdp1-/-;hTDP1 cells + 20 nM CPT, ATP luminescence, 48 h; AID 686979; 420,000 tested, 12% active; further: potency means the concentration at half of the fitted maximal effect; nearly all actives have a fitted effect of over 55% in size
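Chicken DT40 Tdp1-/- cells stably complemented with human TDP1 were seeded at 400 cells/well in medium containing 20 nM camptothecin, exposed to pin-transferred compounds, and grown at 37 °C for at least 48 hr. Viability was read as ATP luminescence.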
HT1080 IDH1KD tx: HT-1080 IDH1 knockdown cell toxicity (counter line). HT-1080 IDH1 knockdown viability, ATP luminescence, 48 h. Potency, µM (doses to about 46.1 µM), for the others: top-dose activity, negative = toxicity, actives largely listed as cytotoxic. 360,000 tested, 2% active. AID 686971;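 further: potency means the concentration at half of the fitted maximal effect; 0% = DMSO wells and -100% = cell-free medium wells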
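% activity derives from luminescence (CellTiter-Glo), normalised to DMSO and no-cell wells. HT-1080-IDH1KD cells, 750/well, had 48 h compound exposure at 37 °C.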
* = called active by the depositor; ? = inconclusive; nt = no result given; ! = not confirmed by another sample. In the library only some 19% were active in any assay of this set; here they are far more common. Unless noted, the call rests on the fitted dose curve; in most records, active means well fitted curve in the direction sought with a large enough effect; inconclusive means small, poorly fitted or top-dose-only effect, or another doubt; inactive means no such curve, though single readings can be large; an effect the other way counts as inactive or inconclusive. Unless noted, on the % scale 0 is the no-effect control and ±100 the full control effect.

SMILES | TDP1 cell noCPT | HT1080-NT tox | uPA generation | IL-1B inflam inh | DT40 TDP1 CPT | HT1080 IDH1KD tx
CCCNC(=O)CSc1c(CCC)cnc2c1c(=O)n(C)c(=O)n2C | -5.9% | nt | nt | nt | -0.2% | nt
O=C(C1CCC(=O)N(C2CC2)C1)N1CCN(c2cccc(Cl)c2)CC1 (configuration not stated) | -11.3% | 8.5% | 9.1% | -13.9 | -29.1% | 4.6%
O=C(NCc1ccncc1)[C@@H]1CCCN1C(=O)[C@H]1CCCN1C(=O)c1ccccc1 | -26.9% | 16.8% | nt | 57.5 | -7.4% | -0.3%
N=c1c2c(-c3ccccc3)c(-c3ccccc3)n(Cc3ccco3)c2ncn1CCN1CCOCC1 | ? | ? | nt | -81.2* | ? | ?
O=C(NC(=S)NCCc1ccccc1)c1cccc(Cl)c1 | -27.2% | -3.2% | -0.7% | -25.7 | -12.6% | 0.2%
N#Cc1ccc(S(=O)(=O)N2CCN(CC(=O)NCC3(N4CCOCC4)CCCCC3)CC2)cc1 | -1.3% | 4.2% | -1.2% | -4.7 | -3.1% | 2.8%
FC(F)(F)c1cnc(NNC(=S)Nc2ccc(Cl)cc2)c(Cl)c1 | 13µM* | ? | -11.9% | -98.5* | 10.3µM* | ?
CCc1nc2ccc(C(=O)N(CC)CCN(C)C)cn2c1N(C)C(=O)c1cccc(OC)c1 | -0.2% | ? | nt | 3.2 | -4.5% | 1.4%
CCCn1c(SCC(=O)Nc2cc(Cl)ccc2OC)nc(O)cc1=O | -3.7% | -0.5% | 16.2% | 69.2 | -16.9% | -0.1%
FC(F)(F)c1cc(C(F)(F)F)c2ccc(N/N=C/c3ccccc3)nc2n1 | 3.0% | 16.6% | 3.4% | -8.0 | 2.1% | 18.9%
COc1ccc2[nH]c3c(c2c1)CCNC3=O | ? | nt | -21.0% | nt | ? | nt
Cc1c(C(=O)NCc2ccc(C#N)cc2)sc(=O)n1Cc1ccccn1 | 2.4% | 5.3% | nt | -20.3 | -5.0% | 1.9%
CNc1ccc(/C=C(\C#N)c2ccccn2)cc1[N+](=O)[O-] | -17.0% | -6.6% | -2.2% | -11.6 | -0.6% | 11.7%
CCOc1ccc(NC(=O)N2CCC(c3nc4ccccc4o3)CC2)cc1 | ? | 1.2% | 6.6% | -13.8 | ? | 4.0%
CCCCNc1c(-c2ccc(SC3CCCCC3)cc2)nc2ccccn12 | 23.1µM*! | ? | ? | -73.5*! | 23.1µM* | ?
Cn1nc(C(=O)Nc2cccc(S(=O)(=O)N3CCOCC3)c2)c2ccccc2c1=O | -1.8% | -10.0% | ? | 0.0 | -29.8% | -2.1%
CCC(C)N1CC(O)=C(c2nc3ccccc3[nH]2)C1=N (configuration not stated) | ? | 4.3% | -18.2% | ? | 23.1µM* | -21.0%
Cc1ccc(NC(=S)NNc2ncc(C(F)(F)F)cc2Cl)cc1 | ? | ? | -2.7% | -15.8 | ? | ?
CC(=O)Nc1cccc(-c2ccnc3c2CC(C)(C(=O)NCC2CC2)O3)c1 (configuration not stated) | 2.91µM* | nt | nt | 68.9 | 4.11µM* | nt
O=C(COC(=O)c1ccccc1OCCOc1ccccc1)Nc1ccc(Br)cc1 | -1.1% | nt | nt | nt | -6.1% | nt
O=C(O)[C@H]1CN(CCCP(=O)(O)O)CCN1 | -5.7% | nt | nt | nt | 23.3% | nt
COc1cc(NC(=O)C(c2ccccc2)c2ccccc2)c(C(=O)O)cc1OC | 9.3% | 0.3% | -6.1% | 16.4 | -3.4% | 1.2%
CC(NC(=O)c1cccc2c1Oc1ccccc1S2)C(=O)O (configuration not stated) | -14.9% | 6.2% | nt | 39.8 | -11.4% | 2.5%
C=CCc1cccc(/C=N/NC(=O)CNc2ccccc2)c1O | 5.17µM* | ? | -7.5% | 89.0 | 20.6µM* | 18.4µM*
Cc1ccc(C)c(NC(=O)CN(C)C(=O)c2cc(C3CC3)nn2-c2ccccc2)c1 | ? | -13.3% | -29.6% | -8.1 | 16.4µM* | 0.0%
SMILES | TDP1 cell noCPT | HT1080-NT tox | uPA generation | IL-1B inflam inh | DT40 TDP1 CPT | HT1080 IDH1KD tx
COc1cccc([C@@H]2Oc3ccc(Br)cc3C(=O)[C@H]2OC(=O)NC2CCCC2)c1 | ? | -23.8% | ? | -61.1* | ? | ?
Cc1c(C(=O)NCC(C)(C)N2CCOCC2)cnn1-c1ncc2c(n1)-c1ccccc1CC2 | -26.9% | nt | nt | nt | ? | nt
CN(C1=NC(=O)C(CC(=O)Nc2ccc(Br)cc2)S1)c1ccc(O)cc1 (configuration not stated) | ? | ? | 3.9% | 0.0 | ? | 7.94µM*
Cc1cc(C(=O)N/N=C/c2cccc(OC(=O)c3cccc(Br)c3)c2)n[nH]1 | -2.5% | -2.6% | -10.8% | -15.2 | -6.6% | 1.2%
COc1ccc(NC(=O)COC(=O)CN2C(=O)c3ccccc3C2=O)cc1 | 1.5% | -0.6% | 0.4% | 9.0 | -12.4% | -15.8%
Cc1nc(N(C)Cc2ccccc2)c2nnn(Cc3ccccc3)c2n1 | 18.4µM* | -6.9% | -0.1% | -24.3 | 23.1µM* | -0.6%
O=C(Nc1cccc(F)c1)N1CCCC(CNS(=O)(=O)Cc2ccccc2)C1 (configuration not stated) | -10.1% | 2.1% | nt | 29.8 | 3.0% | 3.0%
CN(C1CCCCC1)S(=O)(=O)c1ccc2c(c1)c(=O)c(C(=O)N1CCN(c3ccccc3)CC1)cn2C | -0.1% | nt | nt | nt | -10.7% | nt
c1ccc(COc2cccc(-c3cc4nc(NCCN5CCOCC5)ccn4n3)c2)cc1 | 13µM* | 14.6µM* | nt | -18.7 | 25.9µM* | ?
O=C(Nc1ccc(N2CCCC2)c(Cl)c1)c1ccco1 | ? | 0.0% | ? | ? | ? | -17.3%
COc1ccc(C(=O)/C=C/c2ccc(O)cc2)c(O)c1CC=C(C)C | ? | ? | -21.1% | -72.2* | 13µM* | 23.1µM*
COc1ccc(CCNC(=O)C(=O)NCC(c2cccs2)S(=O)(=O)c2ccc(C)cc2)cc1 (configuration not stated) | 9.2µM* | nt | nt | nt | ? | nt
CCN(CC)C(=O)[C@H]1C[C@H](CC(=O)NCCCn2ccnc2)C(=O)N2CCc3c([nH]c4cc(CCC(=O)N(C)C)ccc34)[C@]12C | -10.3% | 0.5% | 8.7% | -9.8 | -13.1% | -0.1%
O=C(CSc1ncc(-c2ccc(F)cc2)n1Cc1ccco1)Nc1nccs1 | 20.6µM* | -21.8% | -8.7% | 9.1 | ? | -5.4%
CCC(C)Sc1c(C(C)C)cnc2c1c(=O)n(C)c(=O)n2C (configuration not stated) | 13µM* | nt | nt | nt | 23.1µM* | nt
